Results: PubChem BioAssay (NCI)
The panel holds about 83,000 compounds, 20% with a hit somewhere; the sample as a whole holds those more often.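 Growth was measured after 48 h exposure to one concentration of compound in 96-well plates. Values under 10 count as active.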 The source made the active and inactive calls.

These molecules were tested on TK-10 renal (assay: NCI-60 one-dose screen, 48 h (100 = growth as untreated, 0 = no growth, -100 = all killed)). Conditions: 10 µM unless noted.

Row | SMILES | growth
1 | O=C(CCCCC(=O)N/N=C\c1ccccc1O)N/N=C\c1ccccc1O | 40.5% (inactive)
2 | Cc1ccc(NC(=O)/C=C/c2ccccc2)c(C(N)=O)c1 | 92.9% (inactive)
3 | CN1CCN(CCCOc2cccc3nc(Nc4ccc(Cl)c(F)c4)ccc23)CC1 | 88.4% (inactive)
4 | NC1=C(Cl)C(=O)c2ccc(S(N)(=O)=O)cc2C1=O | -16.5% (active)
5 | O=C1c2cc3c(cc2-c2c1c1ccc(Cl)cc1c(=O)n2CCCN1CCOCC1)OCO3 | 103% (inactive)
6 | O=C1C=CC(=O)N1c1ccc2c(c1)Cc1cc(F)ccc1-2 | 99% (inactive)
7 | FC(F)(F)c1nc2c(NCc3ccc(-c4ccccc4)cc3)cccc2[nH]1 | 79.2% (inactive)
8 | OC(c1cc2cc(Cl)c(Cl)cc2c2cc(C(F)(F)F)ccc12)C1CCCCN1 (stereo unspecified) | -75.2% (active)
9 | O=C(Cc1ccccc1Nc1c(Cl)cccc1Cl)NN1C(=O)/C(=C/c2ccc(Br)cc2)SC1=S | 107% (inactive)
10 | CCOC(=O)c1csc(NC(=O)COc2cccc(/C=C3\CSc4ccccc4C3=O)c2)n1 | 68.6% (inactive)
11 | Cn1cc(-c2nonc2-c2c[nH]c3ccccc23)c2cccnc21 | 75.3% (inactive)
12 | COc1cc(/C=C/c2cc(/C=C/c3ccc(O)c(OC)c3)n(-c3c(C)cccc3C)c(=O)n2)ccc1O | 27.4% (inactive)
13 | COc1cccc(C2=NN3C(C2)c2cc(Br)cc(OC)c2OC32CCN(Cc3ccccc3)CC2)c1 (stereo unspecified) | 108% (inactive)
14 | CC(C)(C)c1cc(C(C)(C)C)cc(S(=O)(=O)Nc2cc3ccccc3cc2C(=O)NCCN)c1 | 78.8% (inactive)
15 | Cc1[nH]c(-c2cc(N)ccc2Cl)c2c1C(=O)CCCC2 | 1.81% (active)
16 | NC(=O)c1cc(Cl)ccc1NC(=O)/C=C/c1ccccc1 | 45.1% (inactive)
17 | Cn1ncc2c(=O)nc3c(-c4ccccc4)n[nH]n3c21 | 99.5% (inactive)
18 | Cn1cc(C(=O)c2nc(-c3c[nH]c4ccc(Br)cc34)no2)c2cc(F)ccc21 | 115% (inactive)
19 | Cc1[nH]c(-c2ccc3cc[nH]c3c2)c2c1C(=O)CCCC2 | 32.7% (inactive)
20 | O=C1/C(=C(/c2ccccc2)N2CCOCC2)Cc2ccccc21 | -16.7% (active)
21 | Cn1c(NCCc2ccc(O)c(O)c2)nc2c1c(=O)n(Cc1ccc(Cl)c(Cl)c1)c(=O)n2C | 65.9% (inactive)
